High-throughput results from PubChem BioAssay.
Compounds with a hit are over-represented: about 3.7% of the library has one in this group of screens.
Rv3671c protease: inhibitors of M. tuberculosis serine protease Rv3671c; P9WHR9; inhibition, % at 5.96 µM; hit rate 0.048% among 320,000; in the data active means inhibition above about 38%;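 further: extracellular domain of Rv3671c used as enzyme; 0% = enzyme with DMSO and 100% = no enzyme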
Target sequence (P9WHR9 whole entry, looked up, the tested form may be a part): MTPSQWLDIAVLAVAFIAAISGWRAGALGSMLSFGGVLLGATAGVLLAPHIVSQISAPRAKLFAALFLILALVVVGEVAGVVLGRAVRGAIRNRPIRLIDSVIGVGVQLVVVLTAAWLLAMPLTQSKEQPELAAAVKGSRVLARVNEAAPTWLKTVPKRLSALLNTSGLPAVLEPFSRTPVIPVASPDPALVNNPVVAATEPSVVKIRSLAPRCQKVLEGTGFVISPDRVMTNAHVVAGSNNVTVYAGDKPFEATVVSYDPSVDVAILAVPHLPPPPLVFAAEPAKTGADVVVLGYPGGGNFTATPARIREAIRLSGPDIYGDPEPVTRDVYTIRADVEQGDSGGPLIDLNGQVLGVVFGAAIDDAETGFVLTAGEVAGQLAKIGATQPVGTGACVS
Mtb bLac sens: beta-lactam sensitization of Mtb H37Rv. M. tuberculosis H37Rv growth with meropenem, percent inhibition. inhibition, % at 25 µM. AID 434955. hit rate 0.27% among 330,000; call rule not given here;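 further: growth measured after seven days incubation then overnight dye step; 0% = bacteria only wells and 100% = bacteria with antibiotic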
FadD28 FP inh: M. tuberculosis FadD28 bisubstrate binding inhibition; hit rate 0.22% among 360,000; AID 588549; FadD28 bisubstrate probe binding, fluorescence polarization; inhibition, % at 12.5 µM; in the data active means inhibition above about 8.5%, passing the limit was not always enough
GDH-TPI inh: GDH-TPI coupled enzyme inhibition counter-screen; hit rate 1.2% among 360,000; inhibition, % at 4.8 µM; GDH-TPI coupled enzyme counterscreen, NADH absorbance; in the data active means inhibition above about 30%;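 further: 0% = DMSO wells and 100% = wells lacking the enzyme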
UGM FP inh: blocks M. tuberculosis UGM enzyme; P9WIQ1; purified UGM, fluorescence polarization probe displacement; inhibition, % at 10 µM; hit rate 0.06% among 320,000; in the data active means inhibition above about 10%, passing the limit was not always enough
FBA Mtb inh: Mtb fructose-bisphosphate aldolase inhibition; P9WQA3; purified M. tuberculosis FBA, fluorescence read-out; hit rate 2.3% among 360,000; AID 588726; inhibition, % at 1 µM; in the data active means inhibition above about 27%;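 further: 0% = vehicle and 100% = reference inhibitor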
An asterisk follows results filed as active; / = not tested or not shown; + = active, no number.

SMILES | Rv3671c protease | Mtb bLac sens | FadD28 FP inh | GDH-TPI inh | UGM FP inh | FBA Mtb inh
Cc1nn(C)c2nc(-c3cccs3)cc(C(F)(F)F)c12 | 0 | -7 | 1 | 12 | 2 | 12
Oc1ccccc1C=NNc1nc2ccccc2s1 | / | / | 0 | 24 | / | 3
CCOC(=O)C1=CN(Cc2ccco2)S(=O)(=O)NC1c1ccc(Br)cc1F (stereo not drawn) | / | / | -1 | 9 | / | 1
O=C1OC(CN2CCOCC2)CN1N=Cc1ccc([N+](=O)[O-])o1 (stereo not drawn) | -2 | 6 | 1 | 32* | 0 | -1
CCN(CC)c1ccc(/C=N/NC(=O)c2ccc3nc[nH]c3c2)cc1 | 0 | 4 | 31* | 60* | 1 | -1
O=c1oc2cc(O)ccc2cc1-c1ccccc1 | -7 | 73 | -2 | 12 | 0 | +
Cc1ccc(NC(=O)COC(=O)CC2CCCC2)cc1F | -3 | -2 | -2 | 7 | 1 | -4
COc1ccc(NS(=O)(=O)c2ccc(S(=O)(=O)N3CCCC3)cc2)cc1 | -5 | -8 | -2 | 2 | 0 | 4
CCOC(=O)C1=C(C)NC(SC)=C(C#N)C1CC(C)C (stereo not drawn) | 2 | -1 | -2 | 32* | 2 | 2
Cc1ccc(SCc2c(C(=O)N/N=C/c3ccc4c(c3)OCO4)nnn2-c2nonc2N)cc1 | -11 | 12 | -3 | 12 | -1 | 0
Cc1cccc(-c2ccc3[nH]c4c(c3c2)CCN2C[C@@H]([C@H](C)OC(=O)Nc3ccccc3C)[C@@H](N(C)C(=O)Nc3ccccc3C)C[C@@H]42)c1 | / | / | -1 | 9 | / | 3
BrC(/C=C\c1ccccc1)=N/Nc1nc(N2CCOCC2)nc(N2CCOCC2)n1 | -3 | 45 | 0 | 45* | -1 | -3
CCc1ncc(C(O)c2ccc(Cl)cc2)n1Cc1ccccc1 (stereo not drawn) | / | / | -1 | -3 | / | 2
O=C1CC(c2ccc(F)cc2)CC2=C1C(c1ccc([N+](=O)[O-])o1)Nc1ccccc1N2 (stereo not drawn) | 6 | 59 | -1 | 38* | 0 | 3
Cc1ccc(S(=O)(=O)Nc2cccc3c2O[C@@H](CN(C)C(=O)Nc2ccc4c(c2)OCO4)[C@H](C)CN([C@@H](C)CO)C3=O)cc1 | 1 | 6 | 11* | 8 | 3 | -1
N#CC(c1ccc(N)cc1)C(CC(=O)c1ccccc1)c1ccccc1 (stereo not drawn) | / | / | -1 | 8 | / | -4
O=[N+]([O-])c1cc([N+](=O)[O-])c2oc(-c3ccccc3)c(Br)c2c1O | / | / | 26* | 21 | / | -11
CCCS(=O)(=O)NC(=O)C1(C)CCCN(C(=O)c2ccccc2C(F)(F)F)C1 (stereo not drawn) | / | / | 0 | 4 | / | 3
Cc1c(/C=C/C(=O)c2ccc(O)cc2)cnn1C | -2 | -2 | -2 | 39* | -1 | 2
Cc1oc(-c2ccccc2Cl)nc1CSCC(=O)NC1CCCC1 | 0 | 9 | -3 | -7 | 0 | 1
COc1cccc(N2C(=O)NC(=O)/C(=C/c3ccc([N+](=O)[O-])s3)C2=O)c1 | -32 | 100 | 18* | 7 | 5 | -2
CCn1c(NCCCO)nc2c(c1=O)C(C)(CC)Cc1ccccc1-2 (stereo not drawn) | -3 | 0 | -5 | 19 | 1 | 155*
CN(C)CCN1C(=O)c2ccccc2C1=O | 8 | 3 | -3 | 4 | -2 | 2
CCOC(=O)c1[nH]c2ccc(C)cc2c1NC(=O)CN1CCCCC1 | 14 | -11 | -1 | 15 | 4 | 21
C#CCN(C[C@H]1[C@H](OC(=O)NC2CCCC2)[C@H](OC(=O)NC2CCCC2)C[C@@H](C(=O)OC)[C@H]1C(=O)OC)S(=O)(=O)c1ccc(C)cc1 | / | / | 0 | 4 | / | 1
SMILES | Rv3671c protease | Mtb bLac sens | FadD28 FP inh | GDH-TPI inh | UGM FP inh | FBA Mtb inh
C=C(C)c1cccc(C(C)(C)NC(=O)Nc2ccc(OC)nc2)c1 | -8 | 11 | -1 | 1 | 3 | 148*
CC(Oc1ccc2oc(-c3ccccc3)c(C(=O)O)c2c1)C(=O)O (stereo not drawn) | -4 | 6 | -1 | 6 | 9 | +
c1ccc(CCn2cccc2)nc1 | / | / | / | -4 | / | 0
CCN1CCN(c2ccc(N3CCN(S(=O)(=O)c4ccc(C)c([N+](=O)[O-])c4)CC3)nn2)CC1 | 5 | 2 | 1 | 7 | -1 | 1
COc1ccccc1-c1coc2c(CN3CCN(CCO)CC3)c(O)ccc2c1=O | -1 | -23 | -2 | 16 | 3 | 152*
Nc1nc(SCC(=O)N2N=C3/C(=C/c4ccco4)CCCC3C2c2ccco2)n[nH]1 (stereo not drawn) | 0 | 1 | -4 | 35* | -1 | 4
Nc1ccc(C(=O)N/N=C/c2cn(Cc3ccc(F)cc3)c3ccccc23)cc1 | / | 8 | 6 | 33* | -5 | 2
CC(C)(C)c1ccc(C(=O)Nc2nnc(C3=COCCO3)o2)cc1 | 3 | 94 | 3 | 4 | -2 | 0
C=CCSc1nnc(-c2cc3c(s2)-c2ccccc2CC3)o1 | -21 | 94 | -2 | 9 | -1 | +
Cc1ccc(OCc2cc(C(=O)NC3CCCCC3)no2)cn1 | 3 | -4 | 0 | -3 | 2 | -2
CCc1nc(Nc2ccc3c(c2)OCCO3)c2oc3ccccc3c2n1 | -2 | 6 | 0 | 33* | -2 | -1
CCN(CC)N=Nc1[nH]nc2nc(C)cc(C)c12 | 8 | 48 | 1 | 32* | -2 | -9
Cc1cc(C[n+]2ccsc2N)c2ncccc2c1 | -5 | 2 | -2 | 8 | -1 | 0
O=C(Nc1cccc(F)c1)C1CCCN(S(=O)(=O)c2cccc3cccnc23)C1 (stereo not drawn) | -3 | -1 | -1 | 6 | -4 | -4
CC(C)Oc1cccc(C(=O)C2CCCN(C(=O)c3ccccn3)C2)c1 (stereo not drawn) | -7 | 0 | -1 | 8 | 1 | 3
CCOC(=O)C1(C)CCCN1C(=O)c1ccccc1F (stereo not drawn) | / | / | 0 | 5 | / | 2
COc1ccc(N=CC2=C(O)CC(C)(C)CC2=O)cc1 | -8 | 95 | -3 | 42* | -4 | 0
COc1ccc(/C=C(\NC(=O)c2ccccc2)C(=O)N/N=C/c2ccncc2)cc1 | 3 | -1 | -3 | 49* | 0 | 0
Cc1ccc2nc(-c3ccc(-c4ccccn4)s3)cn2c1 | -4 | 3 | -4 | 21 | 0 | +
COc1cccc(-c2nnc(NC(=O)c3cccs3)s2)c1 | -22 | -6 | -1 | 35* | 1 | 2
O=C(NCC(=O)N1CCOCC1)c1ccccc1 | 5 | -5 | / | 1 | 0 | -2
O=C1CN(c2nc3nonc3nc2N2CCCCC2)CCN1 | 0 | -5 | -2 | 35* | 1 | -3
N#Cc1c(C(F)(F)F)cc(-c2ccc(F)cc2)[nH]c1=O | -5 | -1 | 2 | 7 | 1 | 142*
